Source: PubChem BioAssay
HIV RNase H inh-1: blocks HIV-1 RNase H cleavage of RNA/DNA duplex; RT-RNase H RNA/DNA duplex cleavage, fluorescence; inhibition, % at 10 µM; P04585; actives 1.9% (n = 65,000); in the data active = inhibition above about 50%
HIV RNase H inh-2: confirmation of HIV-1 reverse transcriptase RNase H inhibitors | shares compounds with HIV RNase H inh-1 | inhibition, % at 10 µM | Recombinant RT RNase H, fluorescent RNA/DNA duplex cleavage | AID 651 | actives 39% (n = 1,000); in the data active = inhibition above about 48%; inconclusive = no clear call, values can overlap the other calls
Each line names hits and unclear results; the compound was inactive in the other large screens (follow-up assays come after a bar, where shown). The sample as a whole holds a higher share of hits than the screen did.

COc1ccc(-c2ocnc2C(=O)Nc2ccccc2N2CCCCC2)cc1	HIV RNase H inh-1 76 | HIV RNase H inh-2 inactive
COC(=O)c1ccc(COC(=O)C23CC4CC(CC(O)(C4)C2)C3)o1	none
Cc1cc(C(=O)OCC(=O)Nc2cc(C(F)(F)F)ccc2N2CCOCC2)c(C)o1	none
COc1ccc2nc(SCC(N)=O)[nH]c2c1	none
Cc1nnc(NC(=O)CCCCCN2C(=O)C3C4C=CC(C4)C3C2=O)s1 (stereo unspecified)	none
CCn1c(SCC(N)=O)nc2c1c(=O)n(C)c(=O)n2C	none
N#CCCN1CCN(C(=S)c2ccc(-c3cc(Cl)ccc3Cl)o2)CC1	none
CCn1c(N)c(C(N)=O)sc1=S	HIV RNase H inh-1 70.3 | HIV RNase H inh-2 inactive
Cc1ccc2c(CSc3nc4ccccc4c(=O)n3CCCO)cc(=O)oc2c1	none
O=C(Nc1cccc(C(F)(F)F)c1)N1CCC(c2nc(-c3ccc(F)cc3)no2)CC1	HIV RNase H inh-1 67 | HIV RNase H inh-2 inactive
c1ccc(-n2c(-c3ccco3)nnc2N2CCOCC2)cc1	none
COc1ccc2c(c1OC)C(=O)NC(C)=C(C(=O)OC(C)(C)C)C2O (stereo unspecified)	none
Cc1occc1C(=O)Nc1cc(C(F)(F)F)ccc1Cl	none
O=C(NC1CCCCC1)C1CCN(c2cnccn2)CC1	none
O=C(CN1CCC(O)(c2ccccc2F)CC1)NCCc1c[nH]c2ccccc12	none
CCOc1cc(N2CCOCC2)c(OCC)cc1NS(=O)(=O)c1ccc(Cl)s1	none
COc1cc(Cl)c(C)cc1NC(=O)COC(=O)c1cnc(C)cn1	none
CC1CCN(S(=O)(=O)c2ccc(NC(=O)CN3CCN(C)CC3)cc2)CC1	none
COC(=O)C(C)Sc1nc2c(c(=O)n(C)c(=O)n2C)n1CCC(C)C (stereo unspecified)	none
O=C(Nc1nc2c(s1)CCCC2)c1cccs1	none
C=CCn1c(-c2c[nH]c3ccccc23)n[nH]c1=S	HIV RNase H inh-1 57 | HIV RNase H inh-2 inactive
COc1ccccc1N1CCN(C(c2cc3ccc(C)cc3[nH]c2=O)c2nnnn2C2CCCC2)CC1 (stereo unspecified)	none
CCOC(=O)c1nn(-c2ccccc2)c(C#N)c1NC(=O)c1nn(CC)cc1Br	none
COc1ccc(N2C(=O)CCC2=O)cc1	none
CC1CN(C(=O)Cc2ccc(-c3ccccc3)cc2)CC(C)O1 (stereo unspecified)	none
CCOC(=O)CCS(=O)(=O)c1nc(-c2ccccc2)cc(C(F)(F)F)n1	none
O=C1CCCC(O)=C1C(C#Cc1ccccc1)C1=C(O)CCCC1=O	HIV RNase H inh-1 82.5 | HIV RNase H inh-2 77.8
CC(C)(C)NS(=O)(=O)c1cccc(S(=O)(=O)c2cccc(S(=O)(=O)NC(C)(C)C)c2)c1	none
COc1ccc(OC)c(-c2nc(C(N)=O)c3[nH]c(=O)n(-c4ccc(F)cc4)c3n2)c1	none
CCN(Cc1ccccc1)S(=O)(=O)c1ccc(C(=O)Nc2nnc(-c3ccccc3OC)o2)cc1	HIV RNase H inh-1 78.1 | HIV RNase H inh-2 62.1
O=C(NCCO)c1nc(NCCO)c2ccccc2n1	none
Cc1cc(C(=O)CSc2nnc(-c3cccs3)n2Cc2ccccc2)c(C)n1C	none
CC(C)Cc1cc(C(=O)NCCCN2CCOCC2)no1	none
CCOc1ccc(N(CC(=O)N2CCc3ccccc32)S(=O)(=O)c2c(C)noc2C)cc1	none
CCOC(=O)c1c(NC(=O)c2nn(CC)cc2Br)sc(C)c1C	HIV RNase H inh-1 93.6 | HIV RNase H inh-2 inactive
CC(=O)Oc1ccc(N2C(=O)C3C(C2=O)C2(C)C=CC3(C)O2)cc1 (stereo unspecified)	HIV RNase H inh-1 55.7 | HIV RNase H inh-2 inactive
Cc1c(NC(=O)CSc2ccccc2C(=O)Nc2cccnc2)c(=O)n(-c2ccccc2)n1C	none
CS(=O)(=O)N(CC(=O)Nc1cccnc1)c1ccc2c(c1)OCO2	none
Nc1nc(C(=O)N2CCOCC2)nn1S(=O)(=O)c1ccccc1	none
COc1cc(-c2nnc3sc(Cc4ccc(Cl)cc4)nn23)cc(OC)c1OC	HIV RNase H inh-1 56.4 | HIV RNase H inh-2 91.6
O=C(NC(c1ccccc1)c1ccccc1)C1CCCN(S(=O)(=O)c2cnc[nH]2)C1 (stereo unspecified)	none
CC(=O)C1=C(C)Nc2ncnn2C1c1ccccc1OCc1ccccc1 (stereo unspecified)	none
CC(=O)Nc1nc(C)c(S(N)(=O)=O)s1	none
Cc1cc(NC(=O)c2cccc(S(=O)(=O)N3CCOCC3)c2)c2ccccc2n1	none
CC(=O)c1ccc(C#CC(C)(C)O)s1	none
O=C(CC1Oc2ccc(Cl)cc2NC1=O)NC1CCCCCC1 (stereo unspecified)	none
CCC(C)NC(=O)C1=C(C)C(=O)OC12CCC(C)CC2 (stereo unspecified)	none
NC(=O)c1c(N)sc2c1CCCCC2	HIV RNase H inh-1 73 | HIV RNase H inh-2 inactive
COCCNC(=O)c1c(N)sc2c1CCCC2	HIV RNase H inh-1 63 | HIV RNase H inh-2 inactive
S=C(c1ccc(-c2ccccc2Cl)o1)N1CCOCC1	HIV RNase H inh-1 95 | HIV RNase H inh-2 51
CC1CCCCN1C(=O)CSc1nnc(-c2ccc(Cl)s2)o1 (stereo unspecified)	none
Cc1cccc(N2CCN(c3nc4ccc(Cl)cc4n4cnnc34)CC2)c1C	none
CN1/C(=C\C(=O)c2cccs2)Sc2ccccc21	none
O=C(OCN1C(=O)c2ccccc2C1=O)C1CCCCC1	none
CCCN1C2CCCC1CC(NC(=O)c1cc(OC)c(OC)c(OC)c1)C2 (stereo unspecified)	none
Cc1nnc(NC(=O)NC(C)N2C(=O)C3C4C=CC(C4)C3C2=O)s1 (stereo unspecified)	HIV RNase H inh-1 55 | HIV RNase H inh-2 inactive
CCCn1c(SCCc2ccccc2)nc2c1c(=O)[nH]c(=O)n2C	none
CCn1c(-c2c[nH]c3ccccc23)n[nH]c1=S	none
O=S(=O)(/N=C(/Nc1cc(N2CCOCC2)ncn1)c1ccccc1)c1ccccc1	none
O=c1c2[nH]c3ccccc3c2ncn1CCN1CCOCC1	none
COc1cccc(-n2c(C)nnc2SCC(=O)Nc2ccccc2N2CCOCC2)c1	none
O=c1c2[nH]c3ccccc3c2ncn1CCN1CCCCC1	HIV RNase H inh-1 78 | HIV RNase H inh-2 inactive
COC(=O)c1cc(OC)c(OC)cc1NC(=O)c1cc(C)on1	none
O=c1nc2n(c3sc4c(c13)CCC4)Cc1ccccc1-2	none
O=C(O)C1C2C=CC(O2)C1C(=O)Nc1ccc2c(c1)OCCO2 (stereo unspecified)	none
COC(=O)c1sc(N2C(=O)c3oc4ccccc4c(=O)c3C2c2cccs2)nc1C (stereo unspecified)	HIV RNase H inh-1 93 | HIV RNase H inh-2 57
CC1CCN(S(=O)(=O)c2ccc3ncn(CC(=O)N(C)Cc4ccccc4)c(=O)c3c2)CC1	none
CC1(C)CC(=O)C(C=NCCCn2ccnc2)=C(O)C1	none
COc1ccc(C(c2sc3nc(C)nn3c2O)N2CCCCC2)cc1 (stereo unspecified)	none
COc1ccc(-c2nn3c(COc4ccccc4)nnc3s2)cc1OC	HIV RNase H inh-1 68.0 | HIV RNase H inh-2 inactive
Cc1ccc2c(c1)[nH]c1c(=O)n(CCN3CCCCC3)cnc12	none
CCOC(=O)N1CCN(S(=O)(=O)Cc2ccccc2)CC1	none
CCOc1ccc(C(=S)N2CCOCC2)cc1	none
CSc1nc(N(CCO)CCO)c2sc3nc(-c4ccco4)c4c(c3c2n1)CCC4	HIV RNase H inh-1 56 | HIV RNase H inh-2 inactive
O=C(Nc1ccccc1)N1CCC(c2nc(-c3ccc(S(=O)(=O)N4CCOCC4)cc3)no2)CC1	none
COc1nc(C)ccc1-c1noc(-c2ccncc2)n1	none
Cc1cccc(OCC(=O)Nc2cccc(-c3nnc(-c4ccccc4)o3)c2)c1C	HIV RNase H inh-1 71.0 | HIV RNase H inh-2 66.3
Cc1ccccc1-c1c(C)oc2cc(O)ccc2c1=O	none
Cc1ccc(C)n1-c1ccc(-c2nnc3n2CCCCC3)s1	none
Cc1cc(NC(=O)COC(=O)c2c(C)nn(Cc3ccccc3)c2Cl)no1	none
c1ccc2c(-n3cccn3)cccc2c1	none
CCc1ccc(NS(=O)(=O)c2cccs2)cc1	none
CC(C)CN(C(=O)COC(=O)c1cc2ccccc2oc1=O)C1CCS(=O)(=O)C1 (stereo unspecified)	none
CC(=O)Nc1nc2n(n1)C(c1ccc(Cl)cc1)C=C(C)N2 (stereo unspecified)	none
